This is a sample that favours compounds with a hit; in the whole collection about 3.2% have one here.
TMEM16A act – TMEM16A chloride channel activators or potentiators, primary screen, cell-based, HTS. HEK293 TMEM16A/YFP-H148Q/I152L, iodide quench fluorescence; hits give low values. B-score at 10 µM. 340,000 tested, 0.3% active. AID 623877, 2012;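 active = fluorescence-ratio B-score plate-corrected deviation score at least 3 library SD below zero, with starting fluorescence score within 5 deviations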;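 also: channel opened by trigger with iodide after compound preincubation; score built on the fluorescence ratio of max minus min over baseline; more negative score means more quench and so TMEM16A activation or potentiation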
Target sequence (Q8BHY3 whole entry, looked up): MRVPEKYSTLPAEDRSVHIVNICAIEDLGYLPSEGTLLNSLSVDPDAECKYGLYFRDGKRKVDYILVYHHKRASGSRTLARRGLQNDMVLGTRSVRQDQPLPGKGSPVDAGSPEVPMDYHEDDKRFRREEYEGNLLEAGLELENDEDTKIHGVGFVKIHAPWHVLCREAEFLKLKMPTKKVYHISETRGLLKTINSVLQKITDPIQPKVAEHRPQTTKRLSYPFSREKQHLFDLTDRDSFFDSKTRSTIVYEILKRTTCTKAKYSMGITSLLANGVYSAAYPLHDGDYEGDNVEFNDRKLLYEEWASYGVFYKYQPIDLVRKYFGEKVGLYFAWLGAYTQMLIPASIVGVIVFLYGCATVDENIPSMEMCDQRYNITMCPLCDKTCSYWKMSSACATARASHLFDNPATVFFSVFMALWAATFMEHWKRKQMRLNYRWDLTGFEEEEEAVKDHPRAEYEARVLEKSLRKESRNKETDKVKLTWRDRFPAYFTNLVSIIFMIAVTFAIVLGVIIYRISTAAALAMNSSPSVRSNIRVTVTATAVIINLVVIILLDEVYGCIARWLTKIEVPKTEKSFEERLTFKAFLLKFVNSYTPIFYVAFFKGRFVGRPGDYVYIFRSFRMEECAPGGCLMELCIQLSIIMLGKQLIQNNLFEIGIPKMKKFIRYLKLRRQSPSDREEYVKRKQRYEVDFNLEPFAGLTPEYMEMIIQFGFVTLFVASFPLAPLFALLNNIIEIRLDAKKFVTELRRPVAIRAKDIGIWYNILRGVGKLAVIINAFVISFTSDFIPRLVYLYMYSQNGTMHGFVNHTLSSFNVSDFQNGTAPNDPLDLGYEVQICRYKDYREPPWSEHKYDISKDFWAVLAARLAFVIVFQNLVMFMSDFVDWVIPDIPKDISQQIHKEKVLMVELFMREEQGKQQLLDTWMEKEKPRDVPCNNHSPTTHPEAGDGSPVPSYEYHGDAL
Rce1 inh – yeast Rce1p protease inhibitors, primary screen, biochemical, fluorescence, cell-free homogeneous; calls only; AID 2563, 2010; 290,000 tested, 0.27% active; yeast membranes, quenched prenylated peptide cleavage fluorescence; CAAX prenyl protease 2 (Saccharomyces cerevisiae (strain ATCC 204508 / S288c)), Q03530;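 active = fall in fluorescence gain of 50% or more versus controls, with final raw signal at or below 3038400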;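 also: plate controls were neutral control wells for no effect and wells lacking membranes for full effect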
ANO1 block – TMEM16A chloride channel inhibitors, primary screen, cell-based, HTS; Anoctamin-1 (Mus musculus), Q8BHY3; HEK293 TMEM16A/YFP iodide influx fluorescence, ionomycin; normalized B-score (activity score, 25-100; higher = stronger inhibition) at 10 µM; 310,000 tested, 1.2% active; AID 588511, 2011;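 active = ratio plate-corrected score three or more library SD toward inhibition, starting fluorescence score within five deviations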;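 also: score derived from kinetic fluorescence span divided by baseline fluorescence per well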
CHT block – inhibitors of human choline transporter CHT; High affinity choline transporter 1 (Homo sapiens), Q9GZV3; CHT-expressing cells, membrane potential dye, choline response; hits give low values; B-score at 10 µM; 310,000 tested, 0.86% active; AID 488975, 2010;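 active = B-score over 3 SD under the library average, and starting fluorescence ratio not unusually high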;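 also: choline stimulus applied at its EC90 after an EC20 pre-addition; B-score computed on integrated fluorescence ratio after choline addition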
Kir21 inh – inhibitors of mouse Kir2.1 inward-rectifier potassium channel; Inward rectifier potassium channel 2 (Mus musculus), P35561; HEK293-Kir2.1, FluxOR thallium flux fluorescence; hits give low values; B-score at 10 µM; 310,000 tested, 0.85% active;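 active = fluorescence ratio B-score at or below minus 3 SD of library scores, with starting-brightness B-score within 2 SD, cut at about -4.2 in these data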;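 also: channel flux triggered by added potassium and thallium sulfate stimulus; B-score of peak minus minimum fluorescence over baseline after thallium stimulus; more negative B-score means stronger Kir2.1 block with less thallium influx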
CHT allo act – CHT positive allosteric modulators, primary screen, cell-based, membrane potential dye, choline EC20; High affinity choline transporter 1 (Homo sapiens), Q9GZV3; CHT-expressing cells; hits give high values; LV-AA mutant CHT in HEK293 cells; B-score at 10 µM; 310,000 tested, 0.49% active;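 active = initial fluorescence not abnormally high and integrated response B-score, plate-corrected, over 3 SD above library mean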
CHT inh conf – CHT inhibitors, confirmation, cell-based, membrane potential dye, duplicate; CHT activity remaining % of control (hits give low values), % at 10 µM; shares compounds with CHT block; 2,400 tested, 70% active; CHT-expressing cells, choline membrane potential dye; LV-to-AA substituted CHT, HEK293 cells;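 active = choline transporter activity left, mean of duplicates at 10 µM, below buffer-only control mean minus 3 SD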;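 also: depolarization triggered by choline at its EC90 following an EC20 pre-addition; 0% = hemicholinium-3 full block and 100% = buffer-only control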
HEK293 CHT ctr – membrane potential effects in parental HEK293, counter-screen for CHT inhibitor project, cell-based, membrane potential dye; 2,400 tested, 4% active; membrane potential ratio readout (active if shifted either direction beyond buffer ±3SD; no single direction) at 10 µM; AID 493222, 2011; shares compounds with CHT block; choline response; active = decrease or increase beyond buffer ±3SD;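 also: parental cells lack the transporter so any hit is non-specific; ratio is peak minus trough fluorescence over baseline after EC90 choline challenge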
* marks the source's active call; other numbers are inactive results; i = inactive; x = no result given.

SMILES	TMEM16A act	Rce1 inh	ANO1 block	CHT block	Kir21 inh	CHT allo act	CHT inh conf	HEK293 CHT ctr
O=C(CSc1nc2ccccc2c(=O)n1CCCC(=O)N1CCCC1)NCc1ccco1	i	i	i	i	0.51	i	x	x
O=C(O)/C(=C\c1ccc(-c2ccccc2[N+](=O)[O-])o1)c1ccccc1	i	i	i	-5.6*	0.01	i	i	i
Cc1ccc(SCCNS(=O)(=O)c2ccc(F)cc2)cc1	i	i	i	i	-1.5	i	x	x
CC(C)CC(=O)Nc1nc(=S)ss1	i	i	100*	-6.81*	2.06	i	40.5%*	i
Cc1c(/C=N\NC(=O)c2ccc([N+](=O)[O-])cc2)cnn1C	i	i	i	-7.66*	0.24	i	i	i
Cc1ccc(CS(=O)Cc2ccc(C(=O)NC3CCCC(C)C3C)o2)cc1 (configuration not stated)	i	i	i	-9.68*	-1.53	i	19.6%*	i
NS(=O)(=O)c1cccc(NC(=O)CSc2nc3ccccc3c(=O)n2CC2CCCO2)c1 (configuration not stated)	i	x	x	x	x	x	x	x
Fc1cc(Br)ccc1Nc1nc2ccccc2n2nnnc12	i	i	i	i	0.86	i	x	x
CCc1c(C2(O)CCCCC2)[nH]c2cc(C(F)(F)F)ccc12	i	i	100*	-5.71*	1.31	i	52.7%*	i
CCOCCCN(C)C1CCN(C(=O)c2oc3ccccc3c2NC(=O)c2cccc([N+](=O)[O-])c2)CC1	i	i	i	-6.34*	0.9	i	38.4%*	4.31*
Cc1ccc(NC(=O)c2ccc(Cn3cc([N+](=O)[O-])cn3)cc2)c(C)c1	i	i	i	-5.16*	-0.85	i	41.9%*	i
Cc1ccc(S(=O)(=O)N2[C@@H](c3ccccc3F)C(C(=O)O)=CC[C@H]2c2ccc3c(c2)OCO3)cc1	i	x	i	i	x	i	x	x
COc1ccc(NC(=O)CCN2C(=O)c3cccc([N+](=O)[O-])c3C2=O)cc1	i	x	i	-10.6*	1.32	i	i	i
O=C(CCCSc1nnc(-c2cccs2)n1CC1CCCO1)c1ccccc1 (configuration not stated)	i	i	i	-5.51*	-0.8	i	i	-8.65*
COc1ccc2c(c1)c(C(=O)CNc1nc(C)cs1)c(C)n2C	i	i	i	-4.98*	x	i	38.2%*	2.71*
CCOc1ccc(/C=C/C(=O)NC2CCCCC2)cc1	i	i	i	i	-1.25	i	x	x
COc1ccccc1CNC(=O)CCC(=O)N1CCOc2ccc(Cl)cc21	i	i	i	i	-1.96	i	x	x
COc1cccc(/C=C2\SC(=S)N(NC(=O)c3ccncc3)C2=O)c1	i	i	i	-8.67*	-0.95	i	5.2%*	i
Oc1c(Br)cc(Cl)cc1C=Nc1ccccc1Br	i	i	i	-7.12*	-1.27	i	67.6%*	i
COc1ccc(C2CC(c3ccccc3)=NN2C(=O)CN2CCN(Cc3ccccc3)CC2)cc1 (configuration not stated)	i	i	i	i	-3.29	i	x	x
O=S(=O)(NCC1CCCO1)c1ccc(Oc2ccccc2)cc1 (configuration not stated)	i	i	i	-5.57*	-0.6	i	i	i

Screening results deposited in PubChem BioAssay by several laboratories.
